Holding throughout (experiment): protein-binding microarray (PBM); PBM: ~300 nM protein, 6 mM HEPES pH 7.8, 80 mM KCl, 0.5 mM EDTA, 0.5 mM EGTA, 6% glycerol, 35 ng/ul poly-dIdC, 1% milk, 1 h, room temperature; Ap Aiptasia and Nv Nematostella (sea anemones) / Co Capsaspora / Aq Amphimedon (sponge) / Dm Drosophila / Hu human; RHD is the Rel homology domain; high values mean tight binding
Common to all, as to conditions: dsDNA, one strand shown

For assay [1], the target named is T1, GST-Ap-NF-kB RHD (Exaiptasia pallida (Aiptasia), UniProt A0A913YAJ5 2-422).
T1 sequence: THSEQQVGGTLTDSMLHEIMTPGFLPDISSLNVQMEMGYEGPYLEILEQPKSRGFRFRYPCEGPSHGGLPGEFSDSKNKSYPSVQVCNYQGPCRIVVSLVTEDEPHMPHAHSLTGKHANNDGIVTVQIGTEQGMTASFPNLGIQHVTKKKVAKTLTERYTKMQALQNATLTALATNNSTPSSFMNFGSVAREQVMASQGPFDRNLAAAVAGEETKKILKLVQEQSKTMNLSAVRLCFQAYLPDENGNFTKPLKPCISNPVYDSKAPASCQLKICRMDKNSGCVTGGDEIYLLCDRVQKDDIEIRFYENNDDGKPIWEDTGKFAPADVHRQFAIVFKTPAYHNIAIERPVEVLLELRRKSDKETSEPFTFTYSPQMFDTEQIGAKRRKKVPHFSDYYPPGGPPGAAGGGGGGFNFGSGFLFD

The target of assay [2] is T2, GST-Nv-NF-kB (Cys allele) (Nematostella vectensis, UniProt E5G601 2-411).
T2 sequence: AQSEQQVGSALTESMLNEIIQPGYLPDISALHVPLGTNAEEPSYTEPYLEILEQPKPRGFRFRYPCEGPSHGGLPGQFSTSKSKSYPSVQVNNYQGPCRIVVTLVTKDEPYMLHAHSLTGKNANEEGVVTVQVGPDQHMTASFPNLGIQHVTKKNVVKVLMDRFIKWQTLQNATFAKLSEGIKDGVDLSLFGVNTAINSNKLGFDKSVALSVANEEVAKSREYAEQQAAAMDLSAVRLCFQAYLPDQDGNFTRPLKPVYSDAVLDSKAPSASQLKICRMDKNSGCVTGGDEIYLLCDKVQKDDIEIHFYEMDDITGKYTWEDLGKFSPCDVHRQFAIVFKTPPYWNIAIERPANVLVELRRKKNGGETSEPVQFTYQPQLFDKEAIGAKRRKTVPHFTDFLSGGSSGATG

Assay [3] concerns the target T3, GST-Nv-NF-kB (Ser allele) (Nematostella vectensis, UniProt A7UNT2 2-411).
T3 sequence: T2 sequence with Q21R, C66S, S207N, E215Q, V217A, E225K, A268E, D399E

Assay [4] deals with T4, GST-Co-NF-kB (Capsaspora owczarzaki, UniProt F1ARL5 200-546).
T4 sequence: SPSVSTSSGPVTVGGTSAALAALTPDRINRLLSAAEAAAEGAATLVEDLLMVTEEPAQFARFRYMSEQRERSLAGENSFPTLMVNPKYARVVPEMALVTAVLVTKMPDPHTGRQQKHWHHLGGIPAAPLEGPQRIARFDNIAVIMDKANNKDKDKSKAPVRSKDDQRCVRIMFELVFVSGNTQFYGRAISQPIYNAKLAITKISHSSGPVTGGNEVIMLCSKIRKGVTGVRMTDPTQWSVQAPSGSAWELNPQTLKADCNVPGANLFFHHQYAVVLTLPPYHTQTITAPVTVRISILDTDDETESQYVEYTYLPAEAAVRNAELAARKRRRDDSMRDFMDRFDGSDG

The target of assay [5] is T5, GST-Dm-Relish (Drosophila melanogaster, UniProt Q94527 99-473).
T5 sequence: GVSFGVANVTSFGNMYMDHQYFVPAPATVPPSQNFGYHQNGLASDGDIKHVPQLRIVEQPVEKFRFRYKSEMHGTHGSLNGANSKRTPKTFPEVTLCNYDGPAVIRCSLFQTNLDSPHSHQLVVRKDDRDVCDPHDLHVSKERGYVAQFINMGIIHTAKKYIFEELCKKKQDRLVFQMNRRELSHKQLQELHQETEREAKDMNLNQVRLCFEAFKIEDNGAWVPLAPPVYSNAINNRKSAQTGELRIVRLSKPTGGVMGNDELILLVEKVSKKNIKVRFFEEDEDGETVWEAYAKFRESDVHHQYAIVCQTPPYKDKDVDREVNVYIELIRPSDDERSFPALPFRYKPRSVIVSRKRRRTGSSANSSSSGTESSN

In assay [6] the target is T6, GST-Aq-NF-kB (Amphimedon queenslandica, UniProt A9Y5G7 2-389).
T6 sequence: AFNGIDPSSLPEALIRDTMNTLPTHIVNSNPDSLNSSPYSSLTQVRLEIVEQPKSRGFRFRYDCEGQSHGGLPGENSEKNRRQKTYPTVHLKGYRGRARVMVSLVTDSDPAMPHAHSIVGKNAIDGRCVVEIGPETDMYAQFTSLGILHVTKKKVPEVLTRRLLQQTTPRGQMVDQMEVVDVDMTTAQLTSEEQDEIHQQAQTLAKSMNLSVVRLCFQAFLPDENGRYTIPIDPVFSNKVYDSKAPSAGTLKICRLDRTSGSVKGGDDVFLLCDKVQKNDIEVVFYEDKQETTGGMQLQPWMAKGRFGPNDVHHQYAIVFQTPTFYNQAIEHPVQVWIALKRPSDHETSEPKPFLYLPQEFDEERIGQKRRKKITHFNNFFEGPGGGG

Assay [7] concerns the target GST-Hu-p50 (Homo sapiens, UniProt P19838 7-356).

Changes are numbered by the printed parent chain.

Chain of GST-Hu-p50 (P19838 7-356): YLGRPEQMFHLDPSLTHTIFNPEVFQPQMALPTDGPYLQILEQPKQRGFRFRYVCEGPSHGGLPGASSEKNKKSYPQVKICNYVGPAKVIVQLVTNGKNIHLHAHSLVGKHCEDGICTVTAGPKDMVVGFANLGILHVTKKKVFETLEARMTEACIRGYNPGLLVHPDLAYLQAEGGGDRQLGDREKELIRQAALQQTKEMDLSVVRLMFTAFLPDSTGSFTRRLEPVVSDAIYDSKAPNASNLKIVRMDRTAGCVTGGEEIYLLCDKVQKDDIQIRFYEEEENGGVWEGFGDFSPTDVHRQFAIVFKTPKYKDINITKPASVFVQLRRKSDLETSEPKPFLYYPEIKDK

For the sequence “CCGATTAACATCAAGGGGAATCCTGATGTTAATCGGGTCTTGATTCGCTTGACGCTGCTG”, the binding signal in assay [1] was 9.67 z-score; in assay [2], 11 z-score; in assay [3], 10 z-score; in assay [4], 5.17 z-score; in assay [5], 9.09 z-score; in assay [6] it was 7.69 z-score. Further, the binding signal in assay [7] worked out at 6.99 z-score.
With “CCGATTAACATCAAGGAGTTCCCTGATGTTAATCGGGTCTTGATTCGCTTGACGCTGCTG”, the binding signal was found to be 3.02 z-score in assay [1]; 2.29 z-score in assay [2]; 1.06 z-score in assay [3]; 1.52 z-score in assay [4]; 5.39 z-score in assay [5]; 4.24 z-score in assay [6]. The binding signal in assay [7] was 2.1 z-score.
As for “CCGATTAACATCAGAGGATTCCCTGATGTTAATCGGGTCTTGATTCGCTTGACGCTGCTG”, the binding signal was 3.72 z-score in assay [1]; 4.52 z-score in assay [2]; 4.31 z-score in assay [3]; 2.44 z-score in assay [4]; 7.61 z-score in assay [5]; 4.43 z-score in assay [6]. The sequence also returned a binding signal in assay [7] of 2.84 z-score.
For the sequence “CCGATTAACATCAAATTTCCCCGTGATGTTAATCGGGTCTTGATTCGCTTGACGCTGCTG”, the binding signal in assay [1] came out at 8.33 z-score; in assay [2], 9.6 z-score; in assay [3] it was 11.4 z-score; in assay [4], 9.87 z-score; in assay [5] it was 7.13 z-score; in assay [6], 7.38 z-score. In assay [7], this sequence returned a binding signal of 6.52 z-score.
“CCGATTAACATCAGAAATGTCCCTGATGTTAATCGGGTCTTGATTCGCTTGACGCTGCTG”: the binding signal in assay [1] is 2.83 z-score; in assay [2], 4.85 z-score; in assay [3], 4.61 z-score; in assay [4], 1.29 z-score; in assay [5] it was 3.1 z-score; in assay [6], 4.94 z-score. In addition, in assay [7], the binding signal stood at 4.36 z-score.
Turning to “CCGATTAACATCACCGTTCCCCCTGATGTTAATCGGGTCTTGATTCGCTTGACGCTGCTG”, the binding signal in assay [1] came out at 6.48 z-score; in assay [2], 5.21 z-score; in assay [3], 6.93 z-score; in assay [4], 6.76 z-score; in assay [5] it was 2.76 z-score; in assay [6], 4.51 z-score. In assay [7], this sequence registered a binding signal of 5.25 z-score.
On to “CCGATTAACATCACGGGTATTCCTGATGTTAATCGGGTCTTGATTCGCTTGACGCTGCTG”, for which the binding signal amounted to 4.85 z-score in assay [1]; 5.05 z-score in assay [2]; 3.76 z-score in assay [3]; 1.3 z-score in assay [4]; 6.78 z-score in assay [5]; 5.48 z-score in assay [6]. In assay [7], the binding signal was 3.53 z-score.
Take “CCGATTAACATCAGGACTTTCCCTGATGTTAATCGGGTCTTGATTCGCTTGACGCTGCTG”: the binding signal in assay [1] was 6.5 z-score; in assay [2], 10.2 z-score; in assay [3], 6.68 z-score; in assay [4] it was 1.87 z-score; in assay [5] it was 7.98 z-score; in assay [6] it was 10.5 z-score. The binding signal in assay [7] came out at 5.32 z-score.
As for “CCGATTAACATCACACAATCCCCTGATGTTAATCGGGTCTTGATTCGCTTGACGCTGCTG”, the binding signal in assay [1] was found to be 6.64 z-score; in assay [2], 6.65 z-score; in assay [3], 8.71 z-score; in assay [4] it was 2.94 z-score; in assay [5], 3.98 z-score; in assay [6], 4.86 z-score. The binding signal in assay [7] was determined as 5.87 z-score.
For the sequence “CCGATTAACATCAGGGGATTATATGATGTTAATCGGGTCTTGATTCGCTTGACGCTGCTG”, the binding signal in assay [1] is 7.99 z-score; in assay [2], 9.17 z-score; in assay [3], 9.52 z-score; in assay [4], 4.18 z-score; in assay [5], 6.72 z-score; in assay [6], 7.52 z-score. Besides, in assay [7], the binding signal came to 6.4 z-score.
Turning to “CCGATTAACATCAAAATATCCCCTGATGTTAATCGGGTCTTGATTCGCTTGACGCTGCTG”, the binding signal is 8.8 z-score in assay [1]; 9.37 z-score in assay [2]; 11 z-score in assay [3]; 5.38 z-score in assay [4]; 8.53 z-score in assay [5]; 7.25 z-score in assay [6]. In assay [7], this sequence returned a binding signal of 7.09 z-score.
With “CCGATTAACATCACAGTTCCCCCTGATGTTAATCGGGTCTTGATTCGCTTGACGCTGCTG”, the binding signal came to 6.94 z-score in assay [1]; 6.16 z-score in assay [2]; 7.51 z-score in assay [3]; 8.18 z-score in assay [4]; 3.79 z-score in assay [5]; 4.7 z-score in assay [6]. In addition, the binding signal in assay [7] came out at 5.66 z-score.
